# According to the supplement of paper PMC4466140:
# Target: CaNbp2
# Assay: SPOT peptide array binding signal intensity (averaged, normalized) (arbitrary units (background-subtracted, floor 0; scale differs between SH3 domains)); higher = stronger binding of the SH3 domain to the peptide
# Procedure: (§1)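 GST-tagged SH3 domains from S. cerevisiae (Sc), A. gossypii (Ag), C. albicans (Ca) and S. pombe (Sp) were incubated at 10 ug/ml overnight at 4 C on cellulose SPOT membranes carrying 292 synthetic 15-mer peptides mined from the S. cerevisiae proteome (cysteines replaced by serines). Binding was detected with anti-GST antibody, HRP secondary and chemiluminescence, quantified with Genespotter, and reported as normalized spot intensities averaged over biological replicates.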
row,Binder,SPOT peptide array binding signal intensity
1,TKIRRRPQQPLTDFT,48.5
2,LKRITSPPLPPRADS,47

# Target: CaRvs167
# Assay: as above
# Procedure: as §1
row,Binder,SPOT peptide array binding signal intensity
1,TKIRRRPQQPLTDFT,2.67
2,LKRITSPPLPPRADS,2070

# Target: CaRvs167-3
# Assay: as above
# Procedure: as §1
row,Binder,SPOT peptide array binding signal intensity
1,TKIRRRPQQPLTDFT,15.5
2,LKRITSPPLPPRADS,9.5

# Target: CaSho1
# Assay: as above
# Procedure: as §1
row,Binder,SPOT peptide array binding signal intensity
1,TKIRRRPQQPLTDFT,38
2,LKRITSPPLPPRADS,9.5

# Target: CaSla1-D1-D2
# Assay: as above
# Procedure: as §1
row,Binder,SPOT peptide array binding signal intensity
1,TKIRRRPQQPLTDFT,24
2,LKRITSPPLPPRADS,244

# Target: CaSla1-D3
# Assay: as above
# Procedure: as §1
row,Binder,SPOT peptide array binding signal intensity
1,TKIRRRPQQPLTDFT,0.5
2,LKRITSPPLPPRADS,2

# Target: ScAbp1
# Assay: as above
# Procedure: as §1
row,Binder,SPOT peptide array binding signal intensity
1,TKIRRRPQQPLTDFT,25
2,LKRITSPPLPPRADS,16.5

# Target: ScBbc1
# Assay: as above
# Procedure: as §1
row,Binder,SPOT peptide array binding signal intensity
1,TKIRRRPQQPLTDFT,63.5
2,LKRITSPPLPPRADS,35.2

# Target: ScBem1-D1
# Assay: as above
# Procedure: as §1
row,Binder,SPOT peptide array binding signal intensity
1,TKIRRRPQQPLTDFT,10
2,LKRITSPPLPPRADS,10

# Target: ScBzz1-D1
# Assay: as above
# Procedure: as §1
row,Binder,SPOT peptide array binding signal intensity
1,TKIRRRPQQPLTDFT,33
2,LKRITSPPLPPRADS,56

# Target: ScBzz1-D2
# Assay: as above
# Procedure: as §1
row,Binder,SPOT peptide array binding signal intensity
1,TKIRRRPQQPLTDFT,18
2,LKRITSPPLPPRADS,18

# Target: ScCyk3
# Assay: as above
# Procedure: as §1
row,Binder,SPOT peptide array binding signal intensity
1,TKIRRRPQQPLTDFT,38
2,LKRITSPPLPPRADS,2

# Target: ScFus1
# Assay: as above
# Procedure: as §1
row,Binder,SPOT peptide array binding signal intensity
1,TKIRRRPQQPLTDFT,44
2,LKRITSPPLPPRADS,1

# Target: ScHof1
# Assay: as above
# Procedure: as §1
row,Binder,SPOT peptide array binding signal intensity
1,TKIRRRPQQPLTDFT,≤ 0
2,LKRITSPPLPPRADS,234

# Target: ScHse1
# Assay: as above
# Procedure: as §1
row,Binder,SPOT peptide array binding signal intensity
1,TKIRRRPQQPLTDFT,281
2,LKRITSPPLPPRADS,91.5

# Target: ScLsb1
# Assay: as above
# Procedure: as §1
row,Binder,SPOT peptide array binding signal intensity
1,TKIRRRPQQPLTDFT,4.75
2,LKRITSPPLPPRADS,661

# Target: ScLsb2
# Assay: as above
# Procedure: as §1
row,Binder,SPOT peptide array binding signal intensity
1,TKIRRRPQQPLTDFT,1
2,LKRITSPPLPPRADS,1120

# Target: ScLsb3
# Assay: as above
# Procedure: as §1
row,Binder,SPOT peptide array binding signal intensity
1,TKIRRRPQQPLTDFT,115
2,LKRITSPPLPPRADS,7910

# Target: ScLsb4
# Assay: as above
# Procedure: as §1
row,Binder,SPOT peptide array binding signal intensity
1,TKIRRRPQQPLTDFT,15
2,LKRITSPPLPPRADS,5640

# Target: ScMyo3
# Assay: as above
# Procedure: as §1
row,Binder,SPOT peptide array binding signal intensity
1,TKIRRRPQQPLTDFT,1
2,LKRITSPPLPPRADS,24

# Target: ScMyo5
# Assay: as above
# Procedure: as §1
row,Binder,SPOT peptide array binding signal intensity
1,TKIRRRPQQPLTDFT,2
2,LKRITSPPLPPRADS,≤ 0

# Target: ScNbp2
# Assay: as above
# Procedure: as §1
row,Binder,SPOT peptide array binding signal intensity
1,TKIRRRPQQPLTDFT,93
2,LKRITSPPLPPRADS,77.5

# Target: ScPex13
# Assay: as above
# Procedure: as §1
row,Binder,SPOT peptide array binding signal intensity
1,TKIRRRPQQPLTDFT,6.75
2,LKRITSPPLPPRADS,2230

# Target: ScRvs167
# Assay: as above
# Procedure: as §1
row,Binder,SPOT peptide array binding signal intensity
1,TKIRRRPQQPLTDFT,14
2,LKRITSPPLPPRADS,3220

# Target: ScSho1
# Assay: as above
# Procedure: as §1
row,Binder,SPOT peptide array binding signal intensity
1,TKIRRRPQQPLTDFT,148
2,LKRITSPPLPPRADS,270

# Target: ScSla1-D1-D2
# Assay: as above
# Procedure: as §1
row,Binder,SPOT peptide array binding signal intensity
1,TKIRRRPQQPLTDFT,240
2,LKRITSPPLPPRADS,492

# Target: ScSla1-D3
# Assay: as above
# Procedure: as §1
row,Binder,SPOT peptide array binding signal intensity
1,TKIRRRPQQPLTDFT,38.5
2,LKRITSPPLPPRADS,36.2

# Target: SpAbp1-D1
# Assay: as above
# Procedure: as §1
row,Binder,SPOT peptide array binding signal intensity
1,TKIRRRPQQPLTDFT,94
2,LKRITSPPLPPRADS,118

# Target: SpBbc1
# Assay: as above
# Procedure: as §1
row,Binder,SPOT peptide array binding signal intensity
1,TKIRRRPQQPLTDFT,5.75
2,LKRITSPPLPPRADS,3

# Target: SpBzz1-D1
# Assay: as above
# Procedure: as §1
row,Binder,SPOT peptide array binding signal intensity
1,TKIRRRPQQPLTDFT,253
2,LKRITSPPLPPRADS,1080

# Target: SpBzz1-D2
# Assay: as above
# Procedure: as §1
row,Binder,SPOT peptide array binding signal intensity
1,TKIRRRPQQPLTDFT,≤ 0
2,LKRITSPPLPPRADS,1.75

# Target: SpCyk3
# Assay: as above
# Procedure: as §1
row,Binder,SPOT peptide array binding signal intensity
1,TKIRRRPQQPLTDFT,1.5
2,LKRITSPPLPPRADS,3

# Target: SpHof1
# Assay: as above
# Procedure: as §1
row,Binder,SPOT peptide array binding signal intensity
1,TKIRRRPQQPLTDFT,65.5
2,LKRITSPPLPPRADS,168

# Target: SpHof1-2
# Assay: as above
# Procedure: as §1
row,Binder,SPOT peptide array binding signal intensity
1,TKIRRRPQQPLTDFT,5.5
2,LKRITSPPLPPRADS,17.2

# Target: SpHof1-3
# Assay: as above
# Procedure: as §1
row,Binder,SPOT peptide array binding signal intensity
1,TKIRRRPQQPLTDFT,164
2,LKRITSPPLPPRADS,140

# Target: SpHse1
# Assay: as above
# Procedure: as §1
row,Binder,SPOT peptide array binding signal intensity
1,TKIRRRPQQPLTDFT,93
2,LKRITSPPLPPRADS,47.5

# Target: SpLsb1
# Assay: as above
# Procedure: as §1
row,Binder,SPOT peptide array binding signal intensity
1,TKIRRRPQQPLTDFT,5
2,LKRITSPPLPPRADS,1600

# Target: SpLsb4
# Assay: as above
# Procedure: as §1
row,Binder,SPOT peptide array binding signal intensity
1,TKIRRRPQQPLTDFT,104
2,LKRITSPPLPPRADS,4790

# Target: SpMyo1
# Assay: as above
# Procedure: as §1
row,Binder,SPOT peptide array binding signal intensity
1,TKIRRRPQQPLTDFT,8
2,LKRITSPPLPPRADS,102

# Target: SpNbp2
# Assay: as above
# Procedure: as §1
row,Binder,SPOT peptide array binding signal intensity
1,TKIRRRPQQPLTDFT,10.5
2,LKRITSPPLPPRADS,≤ 0

# Target: SpPex13
# Assay: as above
# Procedure: as §1
row,Binder,SPOT peptide array binding signal intensity
1,TKIRRRPQQPLTDFT,1
2,LKRITSPPLPPRADS,≤ 0

# Target: SpRvs167
# Assay: as above
# Procedure: as §1
row,Binder,SPOT peptide array binding signal intensity
1,TKIRRRPQQPLTDFT,11.8
2,LKRITSPPLPPRADS,3150

# Target: SpSla1-D1-D2
# Assay: as above
# Procedure: as §1
row,Binder,SPOT peptide array binding signal intensity
1,TKIRRRPQQPLTDFT,1
2,LKRITSPPLPPRADS,1

# Target: SpSla1-D3
# Assay: as above
# Procedure: as §1
row,Binder,SPOT peptide array binding signal intensity
1,TKIRRRPQQPLTDFT,≤ 0
2,LKRITSPPLPPRADS,1.5

# Target: AgAbp1
# Assay: as above
# Procedure: as §1
row,Binder,SPOT peptide array binding signal intensity
1,LKRITSPPLPPRADS,20.5

# Target: AgBbc1
# Assay: as above
# Procedure: as §1
row,Binder,SPOT peptide array binding signal intensity
1,LKRITSPPLPPRADS,427

# Target: AgBem1-D1
# Assay: as above
# Procedure: as §1
row,Binder,SPOT peptide array binding signal intensity
1,LKRITSPPLPPRADS,59

# Target: AgBzz1-D1
# Assay: as above
# Procedure: as §1
row,Binder,SPOT peptide array binding signal intensity
1,LKRITSPPLPPRADS,87.5

# Target: AgBzz1-D2
# Assay: as above
# Procedure: as §1
row,Binder,SPOT peptide array binding signal intensity
1,LKRITSPPLPPRADS,82

# Target: AgCyk3
# Assay: as above
# Procedure: as §1
row,Binder,SPOT peptide array binding signal intensity
1,LKRITSPPLPPRADS,1

# Target: AgFus1
# Assay: as above
# Procedure: as §1
row,Binder,SPOT peptide array binding signal intensity
1,LKRITSPPLPPRADS,2

# Target: AgHof1
# Assay: as above
# Procedure: as §1
row,Binder,SPOT peptide array binding signal intensity
1,LKRITSPPLPPRADS,678

# Target: AgHse1
# Assay: as above
# Procedure: as §1
row,Binder,SPOT peptide array binding signal intensity
1,LKRITSPPLPPRADS,49

# Target: AgLsb1
# Assay: as above
# Procedure: as §1
row,Binder,SPOT peptide array binding signal intensity
1,LKRITSPPLPPRADS,1010

# Target: AgLsb4
# Assay: as above
# Procedure: as §1
row,Binder,SPOT peptide array binding signal intensity
1,LKRITSPPLPPRADS,5100

# Target: AgMyo5
# Assay: as above
# Procedure: as §1
row,Binder,SPOT peptide array binding signal intensity
1,LKRITSPPLPPRADS,3.25

# Target: AgNbp2
# Assay: as above
# Procedure: as §1
row,Binder,SPOT peptide array binding signal intensity
1,LKRITSPPLPPRADS,22

# Target: AgRvs167
# Assay: as above
# Procedure: as §1
row,Binder,SPOT peptide array binding signal intensity
1,LKRITSPPLPPRADS,1890

# Target: AgSho1
# Assay: as above
# Procedure: as §1
row,Binder,SPOT peptide array binding signal intensity
1,LKRITSPPLPPRADS,4

# Target: AgSla1-D1-D2
# Assay: as above
# Procedure: as §1
row,Binder,SPOT peptide array binding signal intensity
1,LKRITSPPLPPRADS,≤ 0

# Target: AgSla1-D3
# Assay: as above
# Procedure: as §1
row,Binder,SPOT peptide array binding signal intensity
1,LKRITSPPLPPRADS,4.75

# Target: CaAbp1-D1
# Assay: as above
# Procedure: as §1
row,Binder,SPOT peptide array binding signal intensity
1,LKRITSPPLPPRADS,134

# Target: CaAbp1-D2
# Assay: as above
# Procedure: as §1
row,Binder,SPOT peptide array binding signal intensity
1,LKRITSPPLPPRADS,96

# Target: CaBbc1
# Assay: as above
# Procedure: as §1
row,Binder,SPOT peptide array binding signal intensity
1,LKRITSPPLPPRADS,1010

# Target: CaBem1-D1
# Assay: as above
# Procedure: as §1
row,Binder,SPOT peptide array binding signal intensity
1,LKRITSPPLPPRADS,24.5

# Target: CaBzz1-D1
# Assay: as above
# Procedure: as §1
row,Binder,SPOT peptide array binding signal intensity
1,LKRITSPPLPPRADS,1940

# Target: CaBzz1-D2
# Assay: as above
# Procedure: as §1
row,Binder,SPOT peptide array binding signal intensity
1,LKRITSPPLPPRADS,423

# Target: CaCyk3
# Assay: as above
# Procedure: as §1
row,Binder,SPOT peptide array binding signal intensity
1,LKRITSPPLPPRADS,25.5

# Target: CaFus1
# Assay: as above
# Procedure: as §1
row,Binder,SPOT peptide array binding signal intensity
1,LKRITSPPLPPRADS,99.5

# Target: CaHof1
# Assay: as above
# Procedure: as §1
row,Binder,SPOT peptide array binding signal intensity
1,LKRITSPPLPPRADS,4.25

# Target: CaHse1
# Assay: as above
# Procedure: as §1
row,Binder,SPOT peptide array binding signal intensity
1,LKRITSPPLPPRADS,124

# Target: CaLsb1
# Assay: as above
# Procedure: as §1
row,Binder,SPOT peptide array binding signal intensity
1,LKRITSPPLPPRADS,1.5

# Target: CaLsb4
# Assay: as above
# Procedure: as §1
row,Binder,SPOT peptide array binding signal intensity
1,LKRITSPPLPPRADS,6040

# Target: CaMyo5
# Assay: as above
# Procedure: as §1
row,Binder,SPOT peptide array binding signal intensity
1,LKRITSPPLPPRADS,2.5
